SMILES strings stand for the structures. The panel holds about 83,000 compounds, 20% with a hit somewhere; the sample as a whole holds those more often.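 Single-dose data. Exposure time 48 hours. Values below 10 considered active.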 A number with no mark means an inactive call. Calls of active or inactive are those of the source.

Experiment in all cases: NCI-60 one-dose screen, 48 h (100 = growth as untreated, 0 = no growth, -100 = all killed)
In experiment [1] the test system is NCI-H23 lung. The settings on record: 10 µM unless noted.
Experiment [2] concerns NCI-H226 lung. The settings on record: 10 µM unless noted.
Experiment [3] concerns NCI-H322M lung. The settings on record: 10 µM unless noted.
The test system of experiment [4] is HOP-62 NSCLC. The settings on record: 10 µM unless noted.
Experiment [5] relates to NCI-H460 lung. The following applies: 10 µM unless noted.
In experiment [6] the test system is HOP-92 NSCLC. The following applies: 10 µM.
Experiment [7] relates to NCI-H522 lung. The settings on record: 10 µM unless noted.
Experiment [8] deals with A549/ATCC NSCLC. The following applies: 10 µM unless noted.
Experiment [9] relates to 786-0 renal. The following applies: 10 µM unless noted.
In experiment [10] the test system is COLO 205 colon. The following applies: 10 µM unless noted.

For `CCOC(=O)C(=O)CC(=O)N1C(=S)NC(=O)C1CC(C)C` (stereo not given), the growth in [1] was 88.3%; in experiment [2], 99.1%; in [3] it was 96.8%; in experiment [4] it was 101%; in [5] it was 110%; in [6], 99.6%. For the same compound, the growth in experiment [7] is 100%; in [8], 103%; in experiment [9], 96.1%; in [10], 107%.
`NS(=O)(=O)c1ccc(Nc2nc(N/N=C/c3c[nH]c4ccccc34)nc(Nc3ccccc3)n2)cc1`: the growth in [1] was 47.1%; in experiment [2], 42%; in experiment [3] it was 54.4%; in experiment [4], 63.8%; in experiment [5], 41.2%; in experiment [6], 61.4%. Further, the growth in experiment [7] was 31.6%; in experiment [8] it was 78.3%; in experiment [9] it was 41.8%; in experiment [10], 40.9%.
With `Cn1ccnc1C(=O)/C=C/c1ccc(CNC(=O)c2c(F)c(F)c(F)c(F)c2F)cc1`, the growth in [1] is 52.5%; in [2], 69.5%; in [3], 81%; in experiment [4], 66.5%; in [5] it was 7.14% (active); in [6] it was 117%. In addition, the growth in [7] was 32.1%; in experiment [8] it was 70.4%; in [9] it was 28%; in experiment [10] it was 102%.
`COc1cc(OC)c(/C=C/S(=O)(=O)Cc2ccc(OC)c(NCC(=O)NO)c2)c(OC)c1`: the growth in experiment [1] was 15.4%; in experiment [2], 25.6%; in experiment [3], 45.6%; in experiment [4] it was 20.8%; in [5], 10.8%; in experiment [6], 51.8%. Besides, the growth in experiment [7] was 3.67% (active); in [8] it was 22.3%; in [9] it was 28.1%; in experiment [10] it was -67.6% (active).
As to `N#Cc1cnc2ccc(-c3cnc4[nH]ncc4c3)cc2c1N1CCc2cc(F)c(Cl)cc21`, the growth is 7.08% (active) in experiment [1]; -0.212% (active) in experiment [2]; 15.3% in experiment [3]; 3.97% (active) in experiment [4]; 3.18% (active) in experiment [5]; -7.43% (active) in [6]. In addition, the growth in [7] is 1.37% (active); in experiment [8] it was 9.1% (active); in experiment [9] it was 11%; in experiment [10], 12%.
With `C#CCOc1ccc(/C=N\Nc2nc(-c3ccc(C)cc3)cs2)cc1OC`, the growth was 87.2% in experiment [1]; 86.8% in experiment [2]; 92.2% in experiment [3]; 98.5% in experiment [4]; 95.5% in experiment [5]; 73.3% in experiment [6]. Further, the growth was 74.5% in experiment [7], 88.6% in [8], 99.2% in experiment [9] and 94.6% in experiment [10].
On to `O=S(=O)(NCCNc1nccc(-n2cnc3ccccc32)n1)c1ccc(C(F)(F)F)cc1`, for which the growth in [1] was 54.5%; in experiment [2], 62.7%; in [3], 85.3%; in experiment [4] it was 66.1%; in [5], 57.8%; in experiment [6] it was 54.9%. Besides, the growth in [7] is 38.2%; in experiment [8], 55.4%; in experiment [9], 69.6%; in [10] it was 64.9%.
On to `COc1c(N2CC3CCCNC3C2)c(F)cc2c(=O)c(C(=O)N/N=C/c3ccc(F)cc3)cn(C3CC3)c12` (stereo not given), for which the growth in experiment [1] is 87.9%; in experiment [2] it was 109%; in experiment [3], 93.3%; in experiment [4], 98.9%; in experiment [5], 97.6%; in experiment [6] it was 50.2%. Further, the growth in experiment [7] is 94.1%; in [8], 91.5%; in experiment [9], 69.2%; in experiment [10] it was 96.3%.
Consider `CN1CCN(c2ccc(/C=N/n3cnc4oc(-c5ccccc5)cc4c3=N)cc2)CC1`, for which the growth in [1] was 93.6%; in [2] it was 87.5%; in experiment [3], 91.1%; in [4], 84.2%; in experiment [5] it was 99.6%; in [6], 61.4%. The growth was 84.4% in [7], 75.1% in experiment [8], 52.8% in [9] and 63.5% in experiment [10].
As for `CN1CCN(Cc2ccc(NC(=O)c3cncc(C#Cc4cnc5ccc(OCC(C)(C)O)nn45)c3)cc2C(F)(F)F)CC1`, the growth is -58.4% (active) in experiment [1]; -64.1% (active) in experiment [2]; -22.5% (active) in [3]; -9.7% (active) in [4]; -73.9% (active) in [5]; -18.6% (active) in experiment [6]. For the same compound, the growth in [7] is -35.3% (active); in [8], -45.3% (active); in experiment [9], -62.3% (active); in experiment [10] it was -70% (active).
As for `Cc1ccc(-c2cc3nc(C(Cl)Cl)nc(-c4ccco4)n3n2)cc1`, the growth in experiment [1] is 59.8%; in experiment [2], 87%; in experiment [3], 2.67% (active); in experiment [4] it was -12.3% (active); in [5], -21.6% (active); in [6], -0.128% (active). Further, the growth was 94.5% in [7], 2.51% (active) in experiment [8], 59.5% in experiment [9] and -39.4% (active) in experiment [10].
As for `Cc1ccc(NC(=O)c2ccc(CN3CCN(C)CC3)cc2)cc1Oc1ccc(-c2[nH]nc3ncnc(N)c23)cc1`, the growth was 99.6% in [1]; 98.5% in [2]; 97.3% in [3]; 104% in [4]; 110% in experiment [5]; 98.3% in experiment [6]. The growth was 89.9% in [7], 98.8% in experiment [8], 63.7% in experiment [9] and 28.1% in [10].
Consider `Cc1ccc(NC(=O)c2ccc(CN3CCOCC3)c(C(F)(F)F)c2)cc1Oc1ccc(-c2[nH]nc3ncnc(N)c23)cc1`, for which the growth in [1] is 84.6%; in experiment [2] it was 66%; in experiment [3] it was 72%; in experiment [4], 86.9%; in experiment [5] it was 66.3%; in [6], 50.8%. The growth in experiment [7] was 62.5%; in [8], 65.1%; in experiment [9] it was 69.2%; in experiment [10], 18.8%.
